# Screening data as filed in PubChem BioAssay.
# Bead autofluor = counter-screen for toxin protease inhibitors: compound fluorescence; compound autofluorescence counterscreen, microsphere flow cytometry; active compounds read high; fluorescence intensity (test concentration not listed); actives 3.1% (n = 360,000); in the data active means fluorescence intensity above about 16000; inconclusive means no clear call, values can overlap the other calls
# BoNT F protease = blocks Botulinum neurotoxin F light chain protease; Multiplex microsphere protease cleavage assay, flow cytometry; inhibition, % at 10 µM; actives 0.22% (n = 360,000); in the data active means inhibition above about 35%, passing the limit was not always enough; inconclusive means no clear call, values can overlap the other calls; further: plate controls were buffer without enzyme for full effect and enzyme alone for no effect
# Anthrax LF inh2 = inhibitors of Bacillus anthracis lethal factor protease; P15917; multiplex microsphere protease cleavage assay, LF; inhibition, % at 10 µM; actives 0.12% (n = 360,000); AID 588501; further: plate controls were buffer without enzyme for full effect and enzyme alone for no effect
# Target sequence (P15917 whole entry, looked up): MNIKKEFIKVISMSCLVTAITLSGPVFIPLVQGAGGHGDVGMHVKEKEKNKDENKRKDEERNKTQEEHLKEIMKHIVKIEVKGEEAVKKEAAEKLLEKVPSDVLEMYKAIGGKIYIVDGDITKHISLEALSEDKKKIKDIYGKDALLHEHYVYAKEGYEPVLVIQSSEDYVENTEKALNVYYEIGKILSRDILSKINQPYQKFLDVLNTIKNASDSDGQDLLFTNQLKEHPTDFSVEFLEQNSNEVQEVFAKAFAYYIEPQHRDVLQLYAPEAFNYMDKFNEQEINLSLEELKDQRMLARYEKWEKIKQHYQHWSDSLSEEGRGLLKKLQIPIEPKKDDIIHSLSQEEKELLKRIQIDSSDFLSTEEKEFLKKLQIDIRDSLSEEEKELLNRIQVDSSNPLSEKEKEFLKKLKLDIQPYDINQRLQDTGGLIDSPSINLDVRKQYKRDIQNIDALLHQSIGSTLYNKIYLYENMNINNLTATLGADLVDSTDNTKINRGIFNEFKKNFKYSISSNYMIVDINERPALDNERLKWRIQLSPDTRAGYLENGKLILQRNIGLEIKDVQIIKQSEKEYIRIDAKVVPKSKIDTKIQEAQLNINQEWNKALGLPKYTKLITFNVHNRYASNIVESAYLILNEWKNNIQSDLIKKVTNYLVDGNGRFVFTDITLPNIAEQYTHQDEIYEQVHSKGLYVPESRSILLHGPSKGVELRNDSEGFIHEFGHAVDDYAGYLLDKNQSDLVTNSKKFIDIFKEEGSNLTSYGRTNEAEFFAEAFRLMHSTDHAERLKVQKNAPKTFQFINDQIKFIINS
# BoNT A protease = blocks Botulinum neurotoxin A light chain protease; multiplex microsphere protease substrate cleavage, flow cytometry; inhibition, % at 10 µM; actives 0.17% (n = 360,000); further: plate controls were buffer without enzyme for full effect and enzyme alone for no effect
# An asterisk follows results filed as active; ? = inconclusive. Rows were chosen to be rich in hits. Some 3.5% of all compounds tested hit in one or more screens of this group. Unless noted, no stated cut-off is given here; in the data, active means inhibition above about 30%; inconclusive means no clear call, values can overlap the other calls; inactive means below that.
SMILES,Bead autofluor,BoNT F protease,Anthrax LF inh2,BoNT A protease
CCc1nc2ccccc2n1Cc1ccccc1OC,2792,-4,-3,0
COCCCNc1nc2c(c(=O)n(Cc3ccc(Cl)cc3)c(=O)n2C)n1C,3546,8,12,-3
c1coc(-c2nc3nc4ccccc4nc3n2CC2CCCO2)c1 (stereo unspecified),22833*,1,4,3
CCCCN1CCC(C#N)(Nc2ccccc2)CC1,24452*,-6,0,-4
NC(=O)Cc1ccc(OCc2nn[nH]n2)cc1,3842,-8,0,0
Cc1csc(NC(=O)C2CCN(C(=O)CSc3nnc(C)n3Cc3ccccc3)CC2)n1,20510*,-6,1,?
COc1cc(/C=C2\SC(=S)N(CCC(=O)N3CCCCC3)C2=O)cc(OC)c1OC,5345,18,28,30*
Cc1onc(-c2ccccc2Cl)c1C(=O)Nc1ccc2c(c1)OCO2,?,-6,-2,0
O=[N+]([O-])c1ccc(/C=N/NC2=NS(=O)(=O)c3ccccc32)cc1,2301,3,0,0
CCOC(=O)c1cnn(-c2nc(-c3cccc(F)c3)cs2)c1C(F)(F)F,19380*,-2,-3,2
CC(=O)Nc1cccc(NC(=O)C2CCCO2)c1 (stereo unspecified),3668,-1,-2,0
CCOC(=O)C1=C(Cc2ccc(Cl)cc2)C(=O)c2ccccc2C1=O,23250*,-10,-9,3
CC(=O)Oc1ccc2c(=O)c(N3C(=O)c4ccccc4C3=O)c(C)oc2c1,2475,-3,3,0
CCOC(=O)c1cnn(-c2ccccc2)c1NC(=O)c1ccc(C)cc1,23981*,-6,-2,-1
O=C(CCCc1ccccc1)NCc1cccnc1,24595*,-3,0,-1
Cc1noc(C)c1C(=O)Nc1ccc(Cl)cc1C(F)(F)F,23519*,-2,-7,-1
Cc1onc(-c2ccccc2Cl)c1C(=O)N1CCN(c2ccccc2)CC1,22146*,2,-4,?
COc1ccccc1Cc1c(-c2cccc(Br)c2)nc2ccc(Cl)cn12,12658,-6,-10,5
CCC(=O)Nc1ccccc1C(=O)OCc1ccc(C(=O)c2ccccc2)cc1,20219*,9,-13,8
CCC(=O)n1nc(-c2ccccc2)nc1SCC(=O)Nc1ccc(C)cc1,21542*,-3,-1,-1
CC(=O)Nc1cccc(C(=O)/C=C/c2ccco2)c1,22380*,-1,-6,?
CCOC(=O)c1c(-c2ccccc2Cl)cn2ccccc12,21999*,3,-8,2
COc1ccc(CCn2c(=N)c(S(=O)(=O)c3ccc(Cl)cc3)cc3c(=O)n4ccccc4nc32)cc1,21901*,-87,-15,-36
COCCCNC(=O)c1ccc(S(=O)(=O)c2ccc(C)cc2)c(NC(C)=O)c1,3526,-13,-8,0
OC[C@@H]1CN(CCN2CCOCC2)C[C@H](n2cnc3c(N4CCCC4)ncnc32)O1,2907,2,-4,0
SMILES,Bead autofluor,BoNT F protease,Anthrax LF inh2,BoNT A protease
O=C(C1CC1)N1CCN(c2ccc(F)cc2)CC1,3672,15,-12,0
COc1ccc(C)cc1NC(=O)COC(=O)c1c(-c2ccccc2)noc1C,3547,-3,-3,0
CCN(CC)CCCN1C(=O)C(O)=C(C(=O)c2cc3cccc(OC)c3o2)C1c1ccncc1 (stereo unspecified),21784*,5,-16,?
COc1ccc(-n2c(C)nc3cc(C(=O)NCCN4CCOCC4)ccc32)cc1,23270*,1,1,?
COC(=O)C1CC2=C(CCC2=O)N(c2ccccc2)C1=O (stereo unspecified),4095,-4,5,0
OCCNc1nc2ccccc2n1CC(O)c1ccccc1 (stereo unspecified),3958,1,-4,0
Cc1ccc(N2CCCn3c2cc(C)c(C#N)c3=O)cc1C,21058*,2,-5,2
Cc1cc(C)n(-c2ccn(Cc3ccc(Cl)cc3Cl)c(=O)n2)n1,23685*,-4,-1,-2
CC(=O)NCCn1c(SCc2ccccc2F)nc2ccccc2c1=O,10877,-9,0,-2
COc1cc(C(=O)N2CCCCC2c2cc(C(=O)NCc3cccnc3)no2)cc(OC)c1C (stereo unspecified),3956,-5,-8,0
Cc1ccc(-c2nnn(CC(=O)N(CC(=O)NCC3CCCO3)c3ccc(F)c(Cl)c3)n2)o1 (stereo unspecified),25388*,-11,-5,-7
O=C(NC1(C(F)(F)F)C(=O)Nc2c1c(=O)[nH]c(=O)n2Cc1ccccc1)c1ccco1 (stereo unspecified),22776*,1,-2,-1
COc1ccc(C(C(=O)NC2CCCC2)N(C(=O)c2snc(-c3ccc(F)cc3)c2N)c2ccc(F)cc2)cc1 (stereo unspecified),24202*,-2,-2,-2
Cc1ccccc1S(=O)(=O)NC(=O)C1(C)CCN1C(=O)Cc1ccccc1Cl (stereo unspecified),3844,3,5,0
O=C(CCl)NCc1c(Cl)cccc1-n1cccc1,22575*,-3,3,0
Cc1cccc(NC(=O)c2cc(NC(=O)C3CC=CCC3C(=O)O)ccc2N2CCOCC2)c1 (stereo unspecified),23987*,-5,0,-1
CCOc1ccc(C2C(C#N)=C(N)Oc3cc(C)n(CCN(C)C)c(=O)c32)cc1OCC (stereo unspecified),16485*,0,-2,0
Cc1occc1-c1nnc(SCc2nc3ccccc3c(=O)n2CC#N)n1C,23590*,-5,-1,0
CSc1nc(C)cc(SCC(=O)Nc2ccccc2)n1,23915*,-3,1,-1
CC(=O)Nc1cccc(NC(=O)C2C3C=CC(C3)C2C(=O)O)c1 (stereo unspecified),3641,-21,15,0
CCOC(=O)N1CCN(Cc2ccccc2Cl)CC1,22232*,0,-1,0
COc1ccc(C2C(C(=O)c3sc(C)nc3C)=C(O)C(=O)N2CCCn2ccnc2)cc1OC (stereo unspecified),20435*,-2,-1,0
CC(C)NC(=O)C1Cc2c(-c3ccc(Cl)cc3)ccnc2O1 (stereo unspecified),2834,-5,3,0
Cc1cc(C)c2nc3sc(C(=O)N4CCOCC4)c(N)c3cc2c1,5284,2,1,3
CCN(CC)c1ccc(C(=O)NNC(=O)C2CSC3(C)CCC(=O)N23)cc1 (stereo unspecified),4654,16,1,1
SMILES,Bead autofluor,BoNT F protease,Anthrax LF inh2,BoNT A protease
Cc1ccc(S(=O)(=O)N2CCN(C(=O)N3CCOCC3)C2c2ccc(N(C)C)cc2)cc1 (stereo unspecified),21067*,6,-2,?
Cc1nnc(SCc2cc([N+](=O)[O-])cc3c2OCOC3)[nH]c1=O,5339,0,0,1
COc1ccc(C)cc1NC1=C(Cl)C(=O)N(C2CCCCC2)C1=O,22693*,-5,-3,-1
CCc1ccc(N(C(=O)CCC(=O)Nc2cc(C)on2)C(C(=O)NC(C)(C)C)c2ccc(OC)cc2)cc1 (stereo unspecified),3818,35*,-6,-1
Cc1ccc(CSCc2nc3ccccc3[nH]2)cc1,3450,-4,-3,0
Cc1cc(C(=O)N2CCC(C(N)=O)CC2)c(C)o1,4165,2,-2,-1
C[C@H](CO)N1C[C@H](C)[C@H](CN(C)S(=O)(=O)c2ccccc2)Oc2c(NS(C)(=O)=O)cccc2C1=O,3629,-2,-1,0
CS(=O)(=O)Nc1ccc(Cc2ccc(NS(C)(=O)=O)cc2)cc1,20871*,-6,1,-4
